Assay outcomes: PubChem, The Scripps Research Institute Molecular Screening Center
MBD2 DNA inh – MBD2-methylated oligo binding inhibition; Q9UBB5; 0.31% of 370,000 active; inhibition, % at 4.4 µM; TR-FRET, MBD2 binding to methylated oligonucleotide; in the data active = inhibition above about 13%
UHRF1 binding – UHRF1 methyl-DNA binding inhibition; Q96T88; UHRF1 binding to methylated oligo, TR-FRET; inhibition, % at 4.4 µM; 0.75% of 370,000 active; in the data active = inhibition above about 21%;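 also: UHRF1 SRA domain binding a hemimethylated CpG hairpin DNA probe; 0% = median of test compound wells and 100% = reference inhibitor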
PLCg1 inh – PLC-gamma1 (human) inhibition, primary screen; purified PLC-gamma1, fluorogenic substrate, fluorescence; inhibition, % at 12.2 µM; 0.84% of 370,000 active; in the data active = inhibition above about 9.5%
PLC-beta3 inh – inhibitors of human phospholipase C beta3; Q01970; Purified PLC-beta3, fluorogenic substrate, fluorescence; inhibition, % at 12.2 µM; 0.18% of 370,000 active; AID 720704; in the data active = inhibition above about 11%;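 also: 0% = median of compound wells on plate and 100% = full blocker control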
LEDGF integ inh – blocks HIV-1 LEDGF/p75-dependent DNA integration; 0.64% of 370,000 active; TR-FRET IN-LEDGF/p75 DNA integration, Eu/Cy5; inhibition, % at 3.7 µM;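 active = inhibition above the screen-wide mean plus 3 SD, cut at about 13% in these data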;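 also: signal is the Cy5 over europium emission ratio at 671 and 618 nm; 0% = plate median of compound wells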
The depositor's hits bear a star; i = inactive. Most compounds without a hit are left out; they make up all but 2.3% or so of the library.

SMILES	MBD2 DNA inh	UHRF1 binding	PLCg1 inh	PLC-beta3 inh	LEDGF integ inh
COc1ccc(C(C(=O)N(C)C2CCCC2)N(Cc2ccc(F)cc2)C(=O)c2sccc2Cl)cc1OC (configuration not stated)	-2	1	-2	2	0
O=C(NCc1ccco1)C1Cc2ccccc2CN1S(=O)(=O)c1ccccc1F (configuration not stated)	-1	12	7	-14	14*
COC(=O)[C@]12C[C@H](CC(=O)NCCC(C)C)C(=O)N(Cc3ccc(Cl)cc3Cl)C1=C[C@H](C(C)C)O[C@@H]2C1CC1	-2	3	3	5	2
OC(CNCc1ccccc1)Cn1ccc2ccccc21 (configuration not stated)	-1	27*	-2	-3	-1
COC(=O)C[C@H]1CC[C@H]2[C@H](COc3ccc(NC(=O)Nc4ccccc4F)cc3C(=O)N2C)O1	-1	1	0	2	1
O=C(c1ccccc1)N1CCCc2ccccc21	9	21*	1	1	1
C/C=C(/C)C(=O)Nc1cccc(C2=NOC3(C2)C[C@@H](C(N)=O)N(C(=O)CC(c2ccccc2)c2ccccc2)C3)c1 (some centres not stated)	6	2	3	1	1
O=C1CC(c2ccc3c(c2)OCO3)N=C2N(Cc3ccc4c(c3)OCO4)C/C(=C/c3ccccc3)N12 (configuration not stated)	1	1	-4	-3	-1
O=C(c1ccc(=O)oc1)N1CCCc2ccccc21	4	17	-32	-42	22*
O=C(NC(Cc1ccccc1)C(=O)O)/C(=C\c1ccc(Cl)cc1)NC(=O)c1ccccc1 (configuration not stated)	-2	28*	0	-5	-3
Cc1cccnc1NC(=O)C1CCCN(S(=O)(=O)c2ccc3c(c2)oc(=O)n3C)C1 (configuration not stated)	-3	2	3	4	-3
C#CC1(NC(=S)Nc2cccc(OC)c2)CCCCC1	2	0	11*	9	2
CN(C)c1cccc(CNC(=O)c2ccc3nc([C@@H]4O[C@H](CO)[C@H](O)[C@H](O)[C@H]4O)[nH]c3c2)c1	1	81*	-2	0	-1
COCC(C)n1c(C)cc(C(=O)COC(=O)CCc2nc3ccccc3c(=O)[nH]2)c1C (configuration not stated)	1	26*	1	-7	0
O=c1ccc2cc3c([nH]c4ccc(Br)cc43)oc-2c1O	1	19	10*	-10	66*
O=C(O)c1ccc(C(=O)c2ccc3c(c2)C(=O)N(CCO)C3=O)cc1	11	22*	2	-6	-3
CCOc1ncccc1C(=O)N1CCN(C(=O)c2ccccc2)CC1	13	21*	-2	-4	2
CC1CCN(S(=O)(=O)c2cccc(C(=O)NNC(=O)c3ccco3)c2)CC1	5	30*	4	0	1
CSCCCNC(=O)c1oc(=O)c2ccccc2c1-c1ccc(C)cc1	-4	-1	0	0	0
Cc1ccc(NC(=O)/C(=C\c2cccnc2)NC(=O)c2ccccc2)cc1	7	21*	1	-5	-2
Cc1cccc(C(=O)Nc2c(-c3ccc(C(F)(F)F)cc3)nc3ncccn23)c1	-3	1	-34	-40	5
CO[C@@]1(NC(=O)CSCC#N)C(=O)N2C(C(=O)O)=C(CSc3nnnn3C)CS[C@@H]21	-4	44*	0	-3	10
CCSc1nccc(-c2nn(-c3ccc(C)cc3)ccc2=O)n1	3	5	-150	-193	3
O=C(C(=Cc1ccc(O)cc1)c1ccccc1)c1ccccc1	8	1	11*	1	-2
COc1ccc(S(=O)(=O)c2c(N)n(Cc3ccco3)c3nc4ccccc4nc23)cc1	2	0	-444	i	15*
SMILES	MBD2 DNA inh	UHRF1 binding	PLCg1 inh	PLC-beta3 inh	LEDGF integ inh
CC1COCC(C)N1S(=O)(=O)c1ccc2c(c1)CCN2C(=O)C1CCC1 (configuration not stated)	-2	4	-1	2	-2
CNc1oc(-c2ccccc2)nc1S(=O)(=O)c1ccc(C)cc1	12	4	-9	-36	-6
COc1ccc(-n2c(COc3ccc(C)cc3)nnc2SCC(=O)Nc2ccc(S(=O)(=O)Nc3cc(C)nc(C)n3)cc2)cc1	1	-2	0	0	-3
Cc1ccccc1Cn1cc(CN2[C@@H](CC(C)C)COc3cccc(F)c3S2(=O)=O)nn1	-4	-4	1	2	0
O=C1NC(Cc2ccccc2)c2nc3ccc(F)cc3c(=O)n2-c2ccccc21 (configuration not stated)	-9	-1	0	-1	-2
CCOC(=O)C1=CC(=O)CC(C)(C)O1	1	0	3	3	-4
CCN1CCN(C(CNS(=O)(=O)c2ccc(Cl)cc2)c2cccnc2)CC1 (configuration not stated)	0	0	12*	-6	7
CCN(CC)C(=O)CC[C@@H]1CC[C@]2(CCCN(Cc3nccs3)C2)O1	-4	-1	-3	-2	-4
CCCNS(=O)(=O)c1ccc(OCC(=O)Nc2ccc3c(c2)OCCO3)cc1	5	24*	2	-2	-2
Cc1ccc(-n2c(COc3ccccc3)nnc2SCC(=O)Nc2ccccc2-c2ccccc2)cc1	3	-1	2	3	1
COc1ccc([C@H]2OC(=O)C[C@@H]2C(=O)N2CCN(c3ccccc3F)CC2)cc1OC	2	2	-2	2	-4
COC(=O)C1CN(Cc2cn(Cc3ccccc3)nn2)CCS(=O)(=O)N1Cc1ccc(Cl)cc1 (configuration not stated)	-3	1	0	0	2
Cn1cc(S(=O)(=O)Oc2ccccc2)c(=O)n(C)c1=O	4	28*	1	-7	-6
COc1ccc(-c2nnc(SC)nc2-c2ccc(OC)c([N+](=O)[O-])c2)cc1[N+](=O)[O-]	9	24*	3	-3	-2
CCCCN(C(=O)c1ccc(Cl)c([N+](=O)[O-])c1)c1c(N)n(CCC)c(=O)[nH]c1=O	0	29*	5	-2	-1
C[C@@H]1CCCCO[C@@H](CN(C)C(=O)CCC(F)(F)F)[C@@H](C)CN([C@H](C)CO)C(=O)c2cc(NS(=O)(=O)c3cccs3)ccc2O1	6	22*	5	0	8
C[C@H]1CN([C@@H](C)CO)C(=O)CCCn2nncc2CO[C@@H]1CN(C)Cc1ccccc1	5	35*	-4	1	-1
COC(=O)[C@]12C[C@H](CC(=O)N3CCCCC3)C(=O)N(Cc3ccccc3)C1=C[C@H](COCc1ccccc1)O[C@@H]2C	-7	-2	-1	1	3
CCCCCCn1c(=O)n2n(c1=O)[C@@H]1CN(S(=O)(=O)c3ccc(C)cc3)C[C@]1(O)[C@@H](OC(=O)NCC1CCCCC1)C2	4	23*	1	0	0
OC(COC(c1ccccc1)c1ccccc1)CN1CCN(c2ccccn2)CC1 (configuration not stated)	8	23*	8	-5	1
O=C(NC1=N[C@@]2(C=C3CCCCC3n3c(=O)n(-c4ccccc4)c(=O)n32)CN1Cc1ccccc1)c1ccccc1 (some centres not stated)	1	0	-7	-12	-1
